Experimental data as given in PubChem BioAssay (Tox21).
Inconclusive results are not listed. Calls of active or inactive are those of the source. Unless noted, calls follow the shape of the dose curve; as a rule, active = well fitted curve in the direction sought with a large enough effect in the repeat runs; inconclusive = weak or mixed curves; inactive = no such curve, though single readings can be large; an effect the other way counts as inactive or inconclusive.

How the values were obtained:
[1] = qHTS assay to identify small molecule antagonists of the estrogen receptor alpha (ER-alpha) signaling pathway using the BG1 cell line in the presence of 0.1 nM 17-beta-estradiol - cell viability counter screen (AID 1259241); also: nearly all actives have a fitted effect of over 40% in size
Procedure, shortened: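 Estradiol-stimulated (0.1 nM) VM7Luc4E2 cells exposed to compounds 22 hr; viability measured by fluorescence of cleaved CellTiter-Fluor substrate after 30 min.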

[2] = qHTS assay to identify small molecule antagonists of the androgen receptor (AR) signaling pathway using the MDA cell line in the presence of 0.5 nM R1881 - cell viability counter screen (AID 1259242); also: nearly all actives have a fitted effect of over 45% in size
Procedure, shortened: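 Live-cell protease activity was measured by CellTiter-Fluor fluorescence after 30 min. Before that, MDA-kb2 MMTV-luciferase cells had 16 hr at 37C without CO2, exposed to test compounds and 0.5 nM R1881 final.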

[3] = target: Estrogen receptor (Homo sapiens) (UniProt P03372); assay: qHTS assay to identify small molecule antagonists of the estrogen receptor alpha (ER-alpha) signaling pathway using the BG1 cell line in the presence of 0.1 nM 17-beta-estradiol (AID 1259244); also: nearly all actives have a fitted effect of over 50% in size; also: potency is read from the fitted curve at half-maximal effect
Sequence of Estrogen receptor (Homo sapiens) (P03372 whole entry, looked up): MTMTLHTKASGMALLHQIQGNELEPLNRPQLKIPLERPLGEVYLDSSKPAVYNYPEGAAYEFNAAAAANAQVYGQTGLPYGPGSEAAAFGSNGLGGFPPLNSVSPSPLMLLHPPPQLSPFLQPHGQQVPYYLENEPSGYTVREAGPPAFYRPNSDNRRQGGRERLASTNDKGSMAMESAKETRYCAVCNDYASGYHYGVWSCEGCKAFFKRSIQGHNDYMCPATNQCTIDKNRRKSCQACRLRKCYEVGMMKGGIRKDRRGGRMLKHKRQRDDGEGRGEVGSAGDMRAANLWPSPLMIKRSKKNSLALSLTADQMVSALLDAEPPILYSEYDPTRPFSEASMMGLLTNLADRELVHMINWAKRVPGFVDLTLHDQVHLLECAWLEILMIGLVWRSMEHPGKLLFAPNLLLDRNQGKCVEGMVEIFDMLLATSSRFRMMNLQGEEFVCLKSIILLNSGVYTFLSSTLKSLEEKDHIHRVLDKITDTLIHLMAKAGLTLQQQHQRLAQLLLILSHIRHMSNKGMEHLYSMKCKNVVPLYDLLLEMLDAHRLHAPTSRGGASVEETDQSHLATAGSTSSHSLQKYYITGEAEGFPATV
Procedure, shortened: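 Luciferase luminescence (ONE-Glo, 30 min at room temperature) was read after 22 hr at 37C exposure to compounds plus 17beta-estradiol at 0.1 nM final. Cells were VM7Luc4E2 with endogenous ER-alpha and an ERE-driven luciferase, pre-cultured 5 days in hormone-depleted medium.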

[4] = qHTS assay to identify small molecule phospholipidosis (PLD) inducers (AID 1259344; active = well fitted curve in the direction sought with a large enough effect; an effect the other way counts as inactive or inconclusive)
Procedure, shortened: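 Accumulated phospholipid, stained red by LipidTOX during 24 h compound treatment of HepG2 cells at 37 C, is quantified from images as pit number and intensity, normalised per cell using Hoechst-stained nuclei.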

[5] = qHTS assay to identify small molecule HDAC inhibitors (AID 1259364); also: nearly all actives have a fitted effect of over 45% in size; also: potency is read from the fitted curve at half-maximal effect; as to activity change, negative = inhibition: top concentration of the series differs between compounds
Procedure, shortened: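 Luminescence read after 30 min room-temperature HDAC-Glo incubation measures cellular class I/II HDAC activity. Compounds were applied for 2 hr at 37 C to HCT-116 wild-type cells seeded the day before.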

[6] = qHTS assay to identify small molecule HDAC inhibitors - cell viability counter screen (AID 1259365); also: series mostly up to about 92 µM; nearly all actives have a fitted effect of over 50% in size
Procedure, shortened: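 After overnight seeding at 1,500 cells per well, wild-type HCT-116 cultures took up compounds in DMSO for 2hr at 37 C. Viable cell content came from luminescence with CellTiter-Glo.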

[7] = qHTS assay to identify small molecule agonists of the sonic hedgehog signaling (Shh) pathway - cell viability counter screen (AID 1259366); also: nearly all actives have a fitted effect of over 50% in size
Procedure, shortened: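 Same-well cytotoxicity read. Gli1-Luc reporter 3T3 cells; compounds 24hr, 37C/5% CO2; CellTiter-Fluor fluorescence.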

[8] = qHTS assay to identify small molecule antagonists of the sonic hedgehog signaling (Shh) pathway - cell viability counter screen (AID 1259367); also: nearly all actives have a fitted effect of over 55% in size
Procedure, shortened: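 CellTiter-Fluor signal in conditioned medium-stimulated 3T3 Gli1-Luc cells, 23 hr compound exposure, 37C.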

[9] = qHTS assay to identify small molecule antagonists of the sonic hedgehog signaling (Shh) pathway (AID 1259369; calls by dose curve; also: nearly all actives have a fitted effect of over 45% in size; also: potency is read from the fitted curve at half-maximal effect)
Procedure, shortened: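 Antagonist mode: compound added to 3T3 Gli1-Luc cells followed by conditioned-medium stimulation, 24 h at 37 C, 5% CO2. Inhibition taken as loss of Gli1-driven luciferase luminescence.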

[10] = target: Estrogen receptor beta (Homo sapiens) (UniProt Q92731); assay: qHTS assay to identify small molecule agonists of the estrogen receptor beta (ER-beta) signaling pathway (AID 1259377; active = well fitted activation curve with a large enough effect in the signal ratio in the repeat runs, not every such curve was filed as active; the % refers to the signal ratio)
Sequence of Estrogen receptor beta (Homo sapiens) (Q92731 whole entry, looked up): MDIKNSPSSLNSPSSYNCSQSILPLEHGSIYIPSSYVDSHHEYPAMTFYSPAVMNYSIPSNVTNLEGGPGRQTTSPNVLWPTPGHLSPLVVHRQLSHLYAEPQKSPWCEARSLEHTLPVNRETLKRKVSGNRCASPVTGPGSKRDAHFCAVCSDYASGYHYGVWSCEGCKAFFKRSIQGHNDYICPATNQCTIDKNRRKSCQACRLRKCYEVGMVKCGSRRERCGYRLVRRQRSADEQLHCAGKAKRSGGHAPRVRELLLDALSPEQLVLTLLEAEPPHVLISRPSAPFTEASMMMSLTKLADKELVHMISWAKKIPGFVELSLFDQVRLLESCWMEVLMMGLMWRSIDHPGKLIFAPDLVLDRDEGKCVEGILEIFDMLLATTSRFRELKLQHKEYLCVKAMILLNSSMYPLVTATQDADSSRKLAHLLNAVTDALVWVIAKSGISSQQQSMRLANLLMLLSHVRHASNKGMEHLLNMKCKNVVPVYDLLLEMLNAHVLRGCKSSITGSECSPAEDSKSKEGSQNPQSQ
Procedure, shortened: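 Read-out: beta-lactamase FRET fluorescence. Cell line: ER-beta-UAS-bla HEK293T in 2% charcoal-stripped FBS. Exposure: 16 hr at 37C. Substrate step: 2 h at room temperature.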

[11] = qHTS assay to identify small molecule agonists of the androgen receptor (AR) signaling pathway in the presence of an antagonist - cell viability counter screen (AID 1259379);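 also: MDA-kb2 human breast cancer cells carrying an MMTV luciferase reporter; series mostly up to about 92 µM; nearly all actives have a fitted effect of over 25% in size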
Procedure, shortened: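 Cytotoxicity counter-screen run in the same wells as the nilutamide-challenged (3.0 µM final) AR agonist assay in MDA-kb2 cells. Compounds tested at 15 concentrations for 16 h, 37 °C without CO2; CellTiter-Fluor fluorescence read.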

[12] = qHTS assay to identify small molecule agonists of the estrogen receptor beta (ER-beta) signaling pathway - cell viability counter screen (AID 1259380); also: nearly all actives have a fitted effect of over 30% in size
Procedure, shortened: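 Cell viability counter screen: CellTiter-Glo luminescence (30 min, room temperature) measured in the same wells as the beta-lactamase readout, after 16 hr compound exposure at 37C of ER-beta-bla HEK293T cells in 2% charcoal-stripped FBS medium.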

[13] = qHTS assay to identify small molecule antagonists of the estrogen receptor beta (ER-beta) signaling pathway - cell viability counter screen (AID 1259382);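 also: HEK293T cells carrying ER-beta-UAS-bla reporter stimulated with estradiol; series mostly up to about 92 µM; nearly all actives have a fitted effect of over 55% in size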
Procedure, shortened: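 Cytotoxicity was measured in the same wells by CellTiter-Glo luminescence after 30 min at room temperature. Cells were ER-beta-bla HEK293T in charcoal-stripped serum, given compound together with 1 nM E2 and incubated 16 h at 37C.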

[14] = target: Estrogen receptor (Homo sapiens) (UniProt P03372); assay: qHTS assay to identify small molecule agonists of the estrogen receptor alpha (ER-alpha) signaling pathway in the presence of an antagonist (AID 1259383; calls by dose curve; also: top concentration of the series differs between compounds; nearly all actives have a fitted effect of over 15% in size)
Procedure, shortened: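 Agonist-mode confirmation run in the presence of 10.0nM (final) ICI-182,780 antagonist. The reporter was ERE-driven luciferase in VM7Luc4E2 cells, grown in charcoal-stripped serum. Cells were exposed to 15-concentration compound series for 22hr, then ONE-Glo luminescence was read.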

[15] = qHTS assay to identify small molecule agonists or antagonists of the thyroid stimulating hormone receptor (TSHR) signaling pathway - wild type cell line counter screen (AID 1259384; calls by dose curve)
Procedure, shortened: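 Counter screen in untransfected Hek293: compounds (15-point titration, triplicate) plus phosphodiesterase inhibitor Ro20-1724 added after 18 h plating; 30 min RT. Intracellular cAMP via competitive d2/cryptate immunoassay, 1 h incubation.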

[16] = target: Thyrotropin receptor (Homo sapiens) (UniProt P16473); assay: qHTS assay to identify small molecule antagonists of the thyroid stimulating hormone receptor (TSHR) signaling pathway (AID 1259385; calls by dose curve; also: nearly all actives have a fitted effect of over 20% in size)
Sequence of Thyrotropin receptor (Homo sapiens) (P16473 whole entry, looked up): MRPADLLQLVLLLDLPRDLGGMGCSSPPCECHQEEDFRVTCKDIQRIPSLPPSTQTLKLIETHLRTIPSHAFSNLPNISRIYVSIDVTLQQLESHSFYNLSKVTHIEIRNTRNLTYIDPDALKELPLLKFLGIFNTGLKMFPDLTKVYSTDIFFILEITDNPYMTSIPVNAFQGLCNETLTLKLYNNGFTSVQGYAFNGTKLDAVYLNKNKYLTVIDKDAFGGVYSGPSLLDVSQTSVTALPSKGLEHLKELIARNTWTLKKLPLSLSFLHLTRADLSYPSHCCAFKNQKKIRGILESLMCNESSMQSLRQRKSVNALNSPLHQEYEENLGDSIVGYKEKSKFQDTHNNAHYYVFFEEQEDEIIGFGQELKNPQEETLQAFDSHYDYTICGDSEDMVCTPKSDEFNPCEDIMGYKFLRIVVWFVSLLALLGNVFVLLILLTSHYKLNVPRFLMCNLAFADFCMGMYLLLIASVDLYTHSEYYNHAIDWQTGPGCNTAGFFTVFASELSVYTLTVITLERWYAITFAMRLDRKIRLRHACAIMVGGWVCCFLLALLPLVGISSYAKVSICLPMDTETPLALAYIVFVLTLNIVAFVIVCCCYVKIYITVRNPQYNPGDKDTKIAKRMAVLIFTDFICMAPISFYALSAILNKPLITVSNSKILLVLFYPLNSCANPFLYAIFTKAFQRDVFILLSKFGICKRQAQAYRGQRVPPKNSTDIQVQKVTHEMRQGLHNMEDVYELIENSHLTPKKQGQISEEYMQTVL
Procedure, shortened: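 Antagonist mode: compound-treated TSHR-expressing HEK293 cells were stimulated with 1.5 ng/mL TSH (final) in presence of Ro20-1724 for 30 min at RT. HTRF cAMP detection after 1 h; each compound tested at 15 concentrations, triplicate.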

[17] = qHTS assay to identify small molecule agonists of the sonic hedgehog signaling (Shh) pathway (AID 1259368; calls by dose curve;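 also: NIH/3T3-derived 3T3Gli1-Luc cells carrying a stable Gli1-driven firefly luciferase reporter; series mostly up to about 92 µM; nearly all actives have a fitted effect of over 15% in size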)
Procedure, shortened: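 Luminescence was read after 30 min at room temperature with luciferase reagent. Before that, 3T3Gli1-Luc cells (NIH/3T3 clone, stable Gli1-Luc reporter; 2,000/well) were exposed to compounds for 24 hr at 37C, 5% CO2, compounds being added 4 hr post-plating.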

[18] = target: Estrogen receptor beta (Homo sapiens) (UniProt Q92731); assay: qHTS assay to identify small molecule antagonists of the estrogen receptor beta (ER-beta) signaling pathway (AID 1259378; active = well fitted inhibition curve with a large enough effect in the signal ratio in the repeat runs, not every such curve was filed as active; the % refers to the signal ratio)
Procedure, shortened: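 Antagonist mode: compounds added to beta-lactamase reporter HEK293T ER-beta-UAS cells stimulated with E2 (1nM final), 16 hr at 37C. LiveBLAzer B/G FRET substrate, 2 hours room temperature, fluorescence read-out.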
% is scaled to controls: 0 for no effect and ±100 for the full control effect.

Cc1ccc(S(=O)(=O)NC(=O)NC2CCCCC2)cc1
inactive: Potency [1] | Potency [2] | Potency [3] | Potency [4] | Potency [5] | Potency [6] | Potency [7] | Potency [8] | Potency [9] | Potency [10] | Potency [11] | Potency [12] | Potency [13] | Potency [14] | Potency [15] | Potency [16]

CCN(CC)CCNC(=O)c1cc(Cl)c(N)cc1OC
inactive: Potency [1] | Potency [2] | Potency [3] | Potency [4] | Potency [5] | Potency [7] | Potency [8] | Potency [17] | Potency [9] | Potency [10] | Potency [18] | Potency [11] | Potency [12] | Potency [13] | Potency [14] | Potency [15] | Potency [16]

CCN(CC)CC(=O)Nc1c(C)cccc1C(=O)OC
inactive: Potency [1] | Potency [2] | Potency [3] | Potency [5] | Potency [6] | Potency [7] | Potency [8] | Potency [17] | Potency [9] | Potency [10] | Potency [18] | Potency [11] | Potency [12] | Potency [13] | Potency [14] | Potency [15] | Potency [16]

CCO[Si](C)(CCCOCC1CO1)OCC (stereo unspecified)
inactive: Potency [1] | Potency [2] | Potency [3] | Potency [5] | Potency [6] | Potency [7] | Potency [8] | Potency [17] | Potency [10] | Potency [11] | Potency [12] | Potency [13] | Potency [14] | Potency [15] | Potency [16]

CCOC(=O)c1c(N)sc2c1CCN(Cc1ccccc1)C2
inactive: Potency [1] | Potency [2] | Potency [4] | Potency [5] | Potency [6] | Potency [10] | Potency [18] | Potency [11] | Potency [14] | Potency [15] | Potency [16]
active: Potency [3] 29.8 µM | Potency [9] 10.6 µM

O=C(O)CCS
inactive: Potency [1] | Potency [2] | Potency [3] | Potency [5] | Potency [6] | Potency [8] | Potency [17] | Potency [9] | Potency [11] | Potency [12] | Potency [13] | Potency [14] | Potency [15] | Potency [16]

COc1ccc(C2C(=O)c3ccccc3C2=O)cc1
active: Potency [5] 23.7 µM
inactive: Potency [1] | Potency [2] | Potency [3] | Potency [4] | Potency [6] | Potency [17] | Potency [9] | Potency [10] | Potency [12] | Potency [13] | Potency [14]

O=C(O)CCCc1c[nH]c2ccccc12
inactive: Potency [1] | Potency [2] | Potency [5] | Potency [6] | Potency [7] | Potency [8] | Potency [17] | Potency [9] | Potency [10] | Potency [18] | Potency [11] | Potency [12] | Potency [13] | Potency [15] | Potency [16]

OCC(CO)n1cnc(-c2ccc(F)cc2)c1-c1ccnc(Oc2ccccc2)n1
inactive: Potency [1] | Potency [2] | Potency [3] | Potency [5] | Potency [6] | Potency [17] | Potency [10] | Potency [11] | Potency [12] | Potency [13]

CCCCCC
inactive: Potency [1] | Potency [2] | Potency [5] | Potency [6] | Potency [7] | Potency [8] | Potency [17] | Potency [9] | Potency [11] | Potency [12] | Potency [13] | Potency [15] | Potency [16]

CC(C)(C)NCC(O)COc1cccc2c1C[C@H](O)[C@H](O)C2 (stereo partly specified)
inactive: Potency [1] | Potency [2] | Potency [4] | Potency [5] | Potency [6] | Potency [7] | Potency [17] | Potency [9] | Potency [10] | Potency [18] | Potency [11] | Potency [12] | Potency [14] | Potency [15] | Potency [16]

c1ccc2sc(SSc3nc4ccccc4s3)nc2c1
inactive: activity change, negative = cytotoxicity [1] 8.69% [at 19 µM] | viability change, negative = cytotoxic [2] 8.85% [at 19 µM] | Potency [4] | activity change, negative = inhibition [5] -21.4% [at 19 µM] | activity change, negative = cytotoxicity [6] 0.0537% [at 19 µM] | viability change, negative = cytotoxic [7] 21.7% [at 19 µM] | viability change, negative = cytotoxic [8] 7.43% [at 19 µM] | activity change, negative = inhibition [9] 7.11% [at 19 µM] | activity change, negative = cytotoxicity [11] 5.77% [at 19 µM] | activity change, negative = cytotoxicity [12] -1.6% [at 19 µM] | activity change, negative = cytotoxicity [13] -0.0017% [at 19 µM] | activation [14] 2.07% [at 19 µM] | cAMP activity change [15] 2.9% [at 18.9 µM, active compounds read high] | activity change, negative = inhibition [16] 2.43% [at 19 µM]
